Only some compounds are listed: those with a hit (about 19% of all), similar ones and a draw of the others.
HT1080 IDH1KD tx: HT-1080 IDH1 knockdown cell toxicity (counter line) | HT-1080 IDH1 knockdown viability, ATP luminescence, 48 h | Potency, µM (top dose mostly 46.1 µM), for inactives: top-dose activity, negative = toxicity, actives largely listed as cytotoxic | 2% of 360,000 active | AID 686971;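 note: potency is the fitted concentration of half-maximal effect; 0% = DMSO wells and -100% = cell-free medium wells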
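Luminescent ATP read-out (CellTiter-Glo, 10 min at room temperature) after 48 h compound exposure at 37 °C gave viability of IDH1-knockdown HT-1080 cells. Activity was normalised to DMSO and cell-free wells, then fitted as concentration-response curves.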
IL-1B inflam inh: blocks inflammasome-driven IL-1 beta release. THP-1 LPS/ATP IL-1B secretion, AlphaLISA, 16 h; stronger effect = lower value. activity change, % at 57.5 µM. 4.7% of 360,000 active. AID 743279; in the data active = activity change below about -50%; inconclusive = mostly about -30% to -49%
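Secreted IL-1B measured by AlphaLISA bead assay after 16 h compound exposure of THP-1 cells; compounds (final up to 57.5 uM) added 1 h before LPS (250 ng/mL) and ATP (1.25 mM) stimulation; lower signal means less secretion.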
TDP1 cell CPT: growth inhibition of DT40 Tdp1-/-;hTDP1 cells with camptothecin (screen for TDP1 inhibitors) | chicken DT40 Tdp1-/-;hTDP1 cells + 20 nM CPT, ATP luminescence, 48 h | Potency, µM (top dose mostly 46.2 µM), without a hit: at the top dose activity change, negative = growth inhibition, actives largely listed as inhibitors | 12% of 420,000 active | AID 686979; note: potency is the fitted concentration of half-maximal effect; nearly all actives have a fitted effect of over 55% in size
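Chicken DT40 Tdp1-/- cells stably complemented with human TDP1 were seeded at 400 cells/well in medium containing 20 nM camptothecin, exposed to pin-transferred compounds, and grown at 37 °C for at least 48 hr. Viability was read as ATP luminescence.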
TDP1 cell noCPT: qHTS for Inhibitors of human tyrosyl-DNA phosphodiesterase 1 (TDP1): qHTS in cells in absence of CPT. AID 686978, 2013. DT40 Tdp1-/- hTDP1 cells, no CPT, ATP luminescence, 48 h. 15% of 420,000 active. Potency, µM (series often up to 46.2 µM), inactives show at the highest dose activity change, negative = growth inhibition, hits mostly inhibitors; note: potency is the fitted concentration of half-maximal effect; nearly all actives have a fitted effect of over 55% in size
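Cells were dispensed at 400 per well, compounds added by pin tool, plates incubated ≥48 hr at 37 °C, then CellTiter-Glo added for 30 min at room temperature before luminescence reading. Line: DT40 Tdp1-/- complemented with hTDP1; camptothecin omitted.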
HT1080NT lethal: kills 2HG-producing HT-1080-NT fibrosarcoma cells | 1.6% of 360,000 active | Potency, µM (highest dose often 46.1 µM), for the others: at the highest dose activity, negative = less viability, actives largely listed as cytotoxic | HT-1080-NT fibrosarcoma viability, CellTiter-Glo ATP luminescence, 48 h | AID 686970;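 note: NT is the 2HG producing partner of a matched IDH1 knockdown line; potency is the fitted concentration of half-maximal effect; 0% = DMSO-treated cells and -100% = media-only wells without cells; nearly all actives have a fitted effect of over 55% in size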
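Viability of the 2HG-overproducing fibrosarcoma line after 48 hours of compound exposure at 37 degrees C was determined by luminescence with CellTiter-Glo, and concentration-effect curves were then fitted and categorized.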
* hit, by the source's call. Unless noted, calls come from the whole dose curve; as a rule, active = well fitted curve in the direction sought with a large enough effect; inconclusive = small, poorly fitted or top-dose-only effect, or another doubt; inactive = no such curve, though single readings can be large; an effect the other way counts as inactive or inconclusive. Unless noted, % is set by controls: 0 for no effect and ±100 for the full control effect.

Screening Cc1ccc(C2=Nc3ccccc3N(CC(=O)Nc3ccccc3F)C(=O)C2)cc1C returned TDP1 cell CPT 23.1µM* and TDP1 cell noCPT 25.9µM*.
Screening CCOC(=O)c1ccc(NC(=O)c2ccc3c(c2)C(=O)N(CC2CCCO2)C3=O)cc1 (stereo not given) returned HT1080 IDH1KD tx -0.7%, IL-1B inflam inh 23.4, TDP1 cell CPT inconclusive, TDP1 cell noCPT 18.4µM* and HT1080NT lethal -4.9%.
`CCN(C(=O)CSc1nccc(=O)[nH]1)C1CCCCC1` gave HT1080 IDH1KD tx 1.3%, IL-1B inflam inh 0.0, TDP1 cell CPT -24.8%, TDP1 cell noCPT 5.8% and HT1080NT lethal -3.4%.
COCCCNCCCOc1ccc(Cl)cc1Br was read as HT1080 IDH1KD tx -26.2%, IL-1B inflam inh -25.0, TDP1 cell CPT 25.9µM*, TDP1 cell noCPT inconclusive and HT1080NT lethal inconclusive.
`CC(C)Cc1nc2oc3c(Cl)ncnc3c2c2c1CCC2` gave HT1080 IDH1KD tx inconclusive, IL-1B inflam inh -101.8*, TDP1 cell CPT 13µM*, TDP1 cell noCPT 18.4µM* and HT1080NT lethal 1.8%.
Screening O=C(c1ccccc1NS(=O)(=O)c1ccc(F)cc1F)N1CCCCC1 returned HT1080 IDH1KD tx -2.5%, IL-1B inflam inh 14.7, TDP1 cell CPT -1.8%, TDP1 cell noCPT -27.9% and HT1080NT lethal 17.8%.
CNc1nc(-c2ccc3c(c2)CCN3C(=O)c2ccccc2F)c(C)s1 was read as HT1080 IDH1KD tx -7.9%, TDP1 cell CPT inconclusive, TDP1 cell noCPT inconclusive and HT1080NT lethal -4.0%.
Screening C(=C\c1ccccc1)/CSc1nnc(-c2ccccn2)n1Cc1ccco1 returned HT1080 IDH1KD tx 4.11µM*, IL-1B inflam inh 15.8, TDP1 cell CPT 2.59µM*, TDP1 cell noCPT 2.91µM* and HT1080NT lethal 5.8µM*.
For COCCn1c(C)cc(O)c(C(c2ccccc2OC)N2CCN(c3ccccc3)CC2)c1=O (stereo not given) the results were TDP1 cell CPT -16.9% and TDP1 cell noCPT -5.1%.
For CNC(=O)Nc1cccc(-c2cc(-c3c(Cl)cccc3Cl)no2)c1 the results were HT1080 IDH1KD tx inconclusive, IL-1B inflam inh -79.1*, TDP1 cell CPT -22.8%, TDP1 cell noCPT -19.8% and HT1080NT lethal -3.8%.
O=C(N/N=C/c1ccccc1OCc1ccccc1)c1cccnc1 was read as HT1080 IDH1KD tx -14.6%, IL-1B inflam inh 8.8, TDP1 cell CPT inconclusive, TDP1 cell noCPT 29.1µM* and HT1080NT lethal -4.2%.
`CCOC(=O)C1Nc2ccc(OC(F)(F)F)cc2C2C=CCC12` (stereo not given) gave HT1080 IDH1KD tx -9.8%, IL-1B inflam inh -13.8, TDP1 cell CPT inconclusive, TDP1 cell noCPT inconclusive and HT1080NT lethal -5.2%.
`Cc1ccc(-n2nc3c(N4CCC(C(=O)NCc5cccc(F)c5)CC4)nnc(C)c3c2C)cc1` gave HT1080 IDH1KD tx inconclusive, IL-1B inflam inh inconclusive, TDP1 cell CPT inconclusive, TDP1 cell noCPT 18.4µM* and HT1080NT lethal inconclusive.
Cc1ccc(S(=O)(=O)N2[C@@H](CCO)OC[C@H]2C(C)C)cc1 was read as HT1080 IDH1KD tx 7.5%, IL-1B inflam inh 14.6, TDP1 cell CPT -3.3%, TDP1 cell noCPT inconclusive and HT1080NT lethal 9.6%.
For Cc1ccc(C(=O)N(Cc2ccc(N(C)C)cc2)Cc2ccco2)cc1 the results were TDP1 cell CPT inconclusive and TDP1 cell noCPT 20.6µM*.
Screening CCC(=O)N1CCc2cc(S(=O)(=O)NC(C(=O)NCc3ccc(OC)cc3)C(C)C)ccc21 (stereo not given) returned TDP1 cell CPT -17.5% and TDP1 cell noCPT -3.7%.
Screening O=C(O)c1cccc(Nc2nc(-c3ccccc3)nc3ccccc23)c1 returned HT1080 IDH1KD tx -15.1%, IL-1B inflam inh 13.4, TDP1 cell CPT 6.9%, TDP1 cell noCPT -21.1% and HT1080NT lethal -13.7%.
`Fc1ccc(CNc2nc(-c3ccccc3)nc3ccccc23)cc1` gave HT1080 IDH1KD tx -17.5%, IL-1B inflam inh -62.1*, TDP1 cell CPT inconclusive, TDP1 cell noCPT inconclusive and HT1080NT lethal inconclusive.
C=CCOc1ccccc1CNCCNC(=O)c1nonc1N was read as HT1080 IDH1KD tx -4.0%, IL-1B inflam inh -0.6, TDP1 cell CPT -29.1%, TDP1 cell noCPT -21.6% and HT1080NT lethal 1.5%.
O=S(=O)(NCC(c1cccnc1)N1CCN(Cc2ccccc2)CC1)c1ccccc1 (stereo not given) was read as HT1080 IDH1KD tx 0.0%, IL-1B inflam inh -19.5, TDP1 cell CPT -30.0%, TDP1 cell noCPT inconclusive and HT1080NT lethal -1.3%.
Screening COc1ccccc1CNC(=O)c1cc(S(=O)(=O)N2CCCCCC2)cn1C returned TDP1 cell CPT -9.7% and TDP1 cell noCPT -17.0%.
O=C(CSc1nc2ccccc2o1)Nc1nc2ccccc2s1 was read as HT1080 IDH1KD tx -13.2%, IL-1B inflam inh 11.4, TDP1 cell CPT -7.2%, TDP1 cell noCPT -12.8% and HT1080NT lethal -8.5%.
For CN(C)c1cccc(NC(=O)c2cccc3c(-c4ccc(F)c(F)c4)coc23)c1 the results were HT1080 IDH1KD tx 8.3%, IL-1B inflam inh -12.9, TDP1 cell CPT inconclusive, TDP1 cell noCPT 20.6µM* and HT1080NT lethal 29.2%.
Screening O=C(Nc1c(C(=O)c2ccccc2)oc2ccccc12)c1cc(=O)c2ccccc2o1 returned TDP1 cell CPT 14.7% and TDP1 cell noCPT 1.4%.
CC(C)Cn1c(=O)c2ccccc2n2c(CCC(=O)NCC3CCCO3)nnc12 (stereo not given) was read as HT1080 IDH1KD tx 7.7%, IL-1B inflam inh 23.8, TDP1 cell CPT -4.4%, TDP1 cell noCPT 8.1% and HT1080NT lethal -5.0%.
Screening COc1ccc(N2CCN(C(=O)c3ccc(C)c(NC(=O)c4ccco4)c3)CC2)cc1 returned HT1080 IDH1KD tx -7.9%, IL-1B inflam inh -11.6, TDP1 cell CPT inconclusive, TDP1 cell noCPT inconclusive and HT1080NT lethal -0.3%.
O=S(=O)(Cc1ccccc1)C(c1ccccc1)S(=O)(=O)Cc1ccccc1 was read as HT1080 IDH1KD tx -8.1%, IL-1B inflam inh -16.5, TDP1 cell CPT 3.4%, TDP1 cell noCPT inconclusive and HT1080NT lethal -8.1%.

From PubChem BioAssay
